For 35 molecules, z-score results are on record in PubChem BioAssay.

Values without a mark were called inactive. The source made the active and inactive calls.

This assay is described as follows: PSAC antagonists in infected red cells, primary screen, cell-based, P. falciparum Indochina, OD700, 1 h (AID 1154). The conditions noted are these: P. falciparum Indochina infected RBC osmotic lysis, higher = more signal, called active from +8 up or from −8 down.
For the molecule `CCCC[C@@H](O)C1=C(COC)Cn2c(=O)n(-c3ccccc3)c(=O)n2[C@H]1CO`, the z-score was -0.0913.

Take `CCN(CC)c1ccc(N2CC=CC34O[C@@H]5C=CCOC(=O)[C@@H]5[C@H]3C(=O)N(CCCO)[C@@H]4C2=O)cc1` (stereo not given in full): the z-score is 0.246.

Consider `COCCOC(=O)N1C(=O)[C@@]2(c3cc(C#CCC(C(=O)OC)C(=O)OC)ccc31)[C@H](c1ccc(OCCO)cc1)N1[C@H](c3ccccc3)[C@H](c3ccccc3)OC(=O)[C@H]1[C@@H]2C(=O)N1CCCCCCC1`, for which the z-score is 3.66.

Regarding `CCOC(=O)C1=CC[C@@H](c2ccc(F)cc2)N(S(=O)(=O)c2ccc(C)cc2)[C@H]1c1ccc([N+](=O)[O-])cc1`, the z-score is 1.83.

Regarding `COC(=O)c1c(CC[C@@H](CO)NC(=O)N[C@@H](Cc2ccccc2)Cn2cc(-c3cncn3C)nn2)oc(C(C)=O)c1C(=O)OC`, the z-score was 1.49.

For the molecule `O=C(NCCO)C1=C[C@H](Oc2ccccc2I)[C@@H](O)[C@H](NCc2ccc(F)cc2)C1`, the z-score is 5.38.

As for `CCCCN1CC=CC23O[C@@H]4/C=C\CCC(C)OC(=O)C4[C@H]2C(=O)N(C(C)CO)[C@@H]3C1=O` (stereo not given in full), the z-score was 1.82.

As for `CC(C)C[C@@H]1NC(=O)C([C@@H](C)OCc2ccccc2)NC(=O)[C@@]23C(=O)N[C@@H](Cc4ccccc4)C2[C@H](C)[C@@]2(C)O[C@H]2C3/C=C/CC/C=C/CNC1=O` (stereo not given in full), the z-score is 1.35.

Consider `COCCOC(=O)N1C(=O)[C@@]2(c3cc(C#CCCO)ccc31)[C@H](C(=O)N1CCc3cc(OC)c(OC)cc3C1)[C@H]1C(=O)O[C@H](c3ccccc3)[C@H](c3ccccc3)N1[C@@H]2c1ccccc1OCCO`, for which the z-score is 3.62.

For the molecule `COc1ccc([Si](C)(C)[C@H]2[C@H](CC(=O)N3Cc4ccccc4C[C@H]3CO)O[C@@]3(C(=O)N(Cc4cccc(N5C(=O)c6cccc7cccc5c67)c4)c4ccccc43)[C@@H]2C)cc1`, the z-score is 5.25.

As to `CN1C(=O)C2C(C1=O)C1C=C(c3ccc(CO)cc3)C2C(c2cccs2)N1C` (stereo not given), the z-score was 3.57.

Consider `CC(C)CNC(=O)[C@@]1(C)c2ccccc2C(=O)N(Cc2cc(F)cc(C(F)(F)F)c2)[C@H]1c1ccc(CO)cc1`, for which the z-score is 2.26.

As to `COc1ccc([Si](C)(C)[C@H]2[C@H](CCO)O[C@@]3(C(=O)N(Cc4ccc(N5CCOC5=O)cc4)c4ccccc43)[C@@H]2C)cc1`, the z-score was 34.9 (active).

On to `CCCC=C(CCC)[C@@H](NC(=O)c1ccco1)c1ccc(C(=O)OC)cc1`, for which the z-score was -0.687.

Turning to `CO[C@H]1O[C@H](CO)[C@@H](OC(=O)Nc2ccc(C(F)(F)F)cc2)[C@H](OC(=O)Nc2ccccc2-c2ccccc2)[C@@H]1OC(=O)Nc1ccccc1-c1ccccc1`, the z-score was 4.11.

`CC[C@H](C)C(=O)O[C@H]1CC[C@]2(C)C3=C(CCC2C1(C)C)[C@]1(C)CC[C@H]([C@H](C)CCCC(C)C)[C@@]1(C)CC3` (stereo not given in full): the z-score is -0.223.

With `COCCn1c(C(=O)N2CCCC2)cc2c1C[C@H]1CN(C(=O)c3ccccc3)[C@@](Cc3ccccc3)(C(=O)OC)[C@@H]21`, the z-score is 1.46.

As for `C[C@]1(C(=O)NCC(F)(F)F)c2ccccc2C(=O)N(Cc2ccc(OC(F)(F)F)cc2)[C@H]1c1ccc(CO)cc1`, the z-score was 2.58.

With `CN(C)CCCNC(=O)[C@@H]1c2ccccc2C(=O)N(C2Cc3ccccc3C2)[C@H]1c1ccc(CO)cc1`, the z-score is 3.98.

With `Cc1c(NC(=O)/C(C#N)=C/c2ccc(Cl)cc2)c(=O)n(-c2ccccc2)n1C`, the z-score is 6.41.

Consider `C=CCC(OC(C)=O)[C@@H]1[C@@H](N(Cc2ccc(-c3ccccc3)cc2)C(=O)c2cccc3ccccc23)c2cc(OCCCO)ccc2N1C(=O)c1ccc2ccccc2c1` (stereo not given in full), for which the z-score was 0.441.

Take `COCCOC(=O)N1C(=O)[C@@]2(c3ccccc31)[C@H](c1ccc(OCCO)cc1)N1[C@H](c3ccccc3)[C@H](c3ccccc3)OC(=O)[C@H]1[C@@H]2C(=O)N1CCN(c2ncccn2)CC1`: the z-score is 22.1 (active).

Turning to `C=C(/C(=C/C[C@@H](OC(C)=O)c1ccccc1OCCO)c1cc(C(=O)OC)ccc1OC)C(C)C`, the z-score is 14.6 (active).

Regarding `CCCC[C@H]1OB(O)C[C@H]2C1=C(COC)C[C@H]1C(=O)C=CC(=O)[C@H]12`, the z-score was 1.09.

For the molecule `COc1ccc(NC(=O)O[C@H]2[C@H](OC(=O)Nc3ccc4c(c3)OCO4)[C@H](OC(=O)Nc3ccc4c(c3)OCO4)[C@@H](OC)O[C@@H]2CO)cc1`, the z-score is 13.7 (active).

Turning to `C=CCN1C(=O)[C@]2(O[C@H](CCO)[C@@H]([Si](C)(C)c3ccc(OC)cc3)[C@@H]2C)c2ccccc21`, the z-score was 11.9 (active).

`COC(=O)[C@]1(CO)N=C(c2ccc(OCCCO)cc2)O[C@@H]1c1ccccc1CN=[N+]=[N-]`: the z-score was 7.47.

As for `COc1cccc(OC)c1C(=O)O[C@H]1[C@@H]2OC(=O)[C@H](Cc3cccc(Br)c3)C/C=C/C[C@@H](Cc3cccc(Br)c3)C(=O)O[C@H]2[C@@H](OC)O[C@@H]1CO`, the z-score is 3.18.

On to `COCCOC(=O)N1C(=O)[C@@]2(c3cc(C#CC4(O)CCCCCC4)ccc31)[C@H](C(=O)NC[C@H](O)c1ccccc1)[C@H]1C(=O)O[C@H](c3ccccc3)[C@H](c3ccccc3)N1[C@@H]2c1ccc(O)cc1`, for which the z-score is 0.954.

Turning to `O=C1C2C=CC(C(O)c3ccc([N+](=O)[O-])cc3)N(Nc3ccccc3)C2C(=O)N1c1ccccc1` (stereo not given), the z-score was 3.99.

For the molecule `C=C(CCCC)C(=O)CC[C@H](OC(C)=O)c1ccccc1OCCO`, the z-score was 5.66.

In the case of `C=C(COC)/C(=C/C[C@H](OC(=O)c1ccncc1)c1ccc(OCCO)cc1)c1cc(C(=O)OC)ccc1OC`, the z-score is 21.4 (active).

Consider `COC(=O)[C@@]1(Cc2ccc(OC)cc2)[C@@H]2[C@@H](CC(=O)[C@H]2CC(=O)C(=O)N2CCCC2)CN1C(=O)c1ccccc1`, for which the z-score is 4.55.

For the molecule `CCOC(=O)C[C@H]1[C@H](OC(=O)c2ccc(-c3ccccc3)cc2)[C@@H](NC(=O)CC(C)C)c2cc(OCCCO)ccc2N1C(=O)Cc1ccc(OC)cc1`, the z-score is 3.94.

Turning to `C=CCN1C(=O)[C@]2(O[C@H](CCn3cc([C@H](O)c4ccccc4)nn3)[C@@H]([Si](C)(C)c3ccc(OC)cc3)[C@@H]2C)c2cc(N3C(=O)c4cccc5cccc3c45)ccc21`, the z-score was 5.26.
